Data reported in PubChem BioAssay (NCATS).
Results filed as inconclusive are left out. The source made the active and inactive calls. Unless noted, calls follow the shape of the dose curve; as a rule, active = well fitted curve in either direction with a large enough effect (not every such curve was filed as active); inconclusive = small, poorly fitted or top-dose-only effect, or another doubt; inactive = flat fitted curve, though single readings scatter.

Key:
[1] = AP1 Signaling Pathway (AID 357); conditions: ME-180 AP-1-bla reporter, EGF-induced, beta-lactamase ratio, 5 h; at 17.2 µM (top of the series) unless noted;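 also: ME-180 reporter cells stimulated with EGF at its EC50 level; % is scaled to controls: 0 for no effect and ±100 for the full control effect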
Procedure, shortened: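 Cells are seeded overnight, exposed to compound titrations and an EC50 level of EGF for 5 hours at 37 °C, then loaded with CCF4 dye for 2.5 hours. Beta-lactamase activity under the AP-1 element is read as a blue/green ratio.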

[2] = NFAT Signaling Pathway (AID 444); conditions: Jurkat NFAT-bla M1, carbachol, beta-lactamase ratio, 5 h; at 17.2 µM (top of the series) unless noted;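 also: carbachol stimulus at about its EC50 of 1 µM final; % is scaled to controls: 0 for no effect and ±100 for the full control effect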
Procedure, shortened: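 Jurkat cells with NFAT-driven β-lactamase reporter and co-expressed M1 receptor, stimulated with carbachol (final 1 uM, ~EC50), compound titration, 5 h at 37 °C. CCF4 loaded 1 h at RT; 460/530 nm ratio gave %activity and AC50.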

[3] = target: Glucocorticoid receptor (Homo sapiens) (UniProt P04150); test: GR-GFP Redistribution (AID 450;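 active = compounds whose dose series gives a full or clear partial fitted curve of increased nuclear translocation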; also: potency is read from the fitted curve at half-maximal effect); conditions: U2OS GR-GFP nuclear translocation, laser cytometry, 2 h
Glucocorticoid receptor (Homo sapiens), sequence (P04150 whole entry, looked up, the tested form may be a part): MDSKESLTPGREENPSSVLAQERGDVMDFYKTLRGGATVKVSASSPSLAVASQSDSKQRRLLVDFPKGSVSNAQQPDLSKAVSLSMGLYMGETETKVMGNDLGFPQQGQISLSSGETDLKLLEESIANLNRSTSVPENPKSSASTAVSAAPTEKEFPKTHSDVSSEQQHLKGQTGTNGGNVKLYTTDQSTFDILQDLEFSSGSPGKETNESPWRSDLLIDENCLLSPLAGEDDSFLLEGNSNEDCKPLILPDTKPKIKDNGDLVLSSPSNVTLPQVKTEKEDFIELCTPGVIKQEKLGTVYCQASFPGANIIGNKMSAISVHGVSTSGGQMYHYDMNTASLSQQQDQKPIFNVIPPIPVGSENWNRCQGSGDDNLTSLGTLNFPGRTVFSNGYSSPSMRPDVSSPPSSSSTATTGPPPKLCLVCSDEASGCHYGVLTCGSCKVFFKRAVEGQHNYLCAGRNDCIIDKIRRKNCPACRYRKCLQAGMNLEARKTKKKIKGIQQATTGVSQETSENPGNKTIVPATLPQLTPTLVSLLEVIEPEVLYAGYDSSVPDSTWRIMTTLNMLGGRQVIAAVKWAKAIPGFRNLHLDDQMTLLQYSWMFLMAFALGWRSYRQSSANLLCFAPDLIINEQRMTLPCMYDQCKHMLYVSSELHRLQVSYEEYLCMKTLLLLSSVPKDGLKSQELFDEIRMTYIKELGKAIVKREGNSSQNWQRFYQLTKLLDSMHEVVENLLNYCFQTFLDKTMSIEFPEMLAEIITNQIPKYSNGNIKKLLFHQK

[4] = target: Glucocorticoid receptor (Homo sapiens) (UniProt P04150); test: GR-EFC Redistribution (AID 451; calls by dose curve; also: potency is read from the fitted curve at half-maximal effect); conditions: CHO-K1 GR-EFC translocation, beta-gal luminescence, 2 h
Procedure, shortened: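 CHO-K1 cells expressing nuclear EA and GR-ED fragments of b-gal; compounds titrated up to 46 uM final, 2 h at 37 C. GR nuclear translocation read as complemented b-gal luminescence after 1 h RT detection.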

[5] = target: Mitogen-activated protein kinase 10 (Mus musculus) (UniProt Q61831); test: JNK3 AlphaScreen Assay (AID 530);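 also: kinase came from lysate of stimulated human HepG2 cells; signal reports phosphorylation of biotinylated GST-cJun 1-79 at Ser73 with 10 µM ATP; % is scaled to controls: 0 for no effect and ±100 for the full control effect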
Procedure, shortened: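 Pre-activated (IL-1β/TNFα) JNK3 in HepG2 lysates phosphorylates biotin-GST-cJun(1-79), 10 uM ATP; anti-phospho-cJun(Ser73) AlphaScreen read at room temperature, pH 7.6 Tris buffer. Compounds pre-incubated 15 min as titrations.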

[6] = qHTS Assay for Identification of Small Molecule Antagonists for NFkB Signaling Pathway (AID 895; active = well fitted inhibition curve with a large enough effect in the signal ratio, with a control signal flat, not every such curve was filed as active; the % refers to the signal ratio; also: % is scaled to controls: 0 for no effect and ±100 for the full control effect)
Procedure, shortened: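 ME-180 NFkB-bla cells (beta-lactamase under NFkB response element), plated overnight, treated with compound then 10 pM TNF alpha (about EC50) for 5 hrs at 37 C. LiveBLAzer FRET read at 460/530 nm emission, 405 nm excitation.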

[7] = qHTS Assay for Identification of Small Molecule Agonists for Thrombopoietin (TPO) Signaling Pathway (AID 917; active = well fitted curve in the direction sought with a large enough effect; an effect the other way counts as inactive or inconclusive; also: % is scaled to controls: 0 for no effect and ±100 for the full control effect)
Procedure, shortened: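 Murine Ba/F3 cells stably expressing human TPO receptor and a Glycoprotein IIb promoter–luciferase reporter were IL-3-starved overnight, then treated with compounds plus TPO (26 pM final, its EC50) for 24 hrs at 37 C; luminescence was read.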

[8] = target: Muscarinic acetylcholine receptor M1 (Rattus norvegicus) (UniProt P08482); test: qHTS Assay for Antagonists of Acetylcholine Muscarinic M1 Receptor: Kinetic Measurement of Intracellular Calcium Response (AID 943; active = well fitted curve in the direction sought with a large enough effect; an effect the other way counts as inactive or inconclusive; also: nearly all actives have a fitted effect of over 75% in size)
Muscarinic acetylcholine receptor M1 (Rattus norvegicus), sequence (P08482 whole entry, looked up): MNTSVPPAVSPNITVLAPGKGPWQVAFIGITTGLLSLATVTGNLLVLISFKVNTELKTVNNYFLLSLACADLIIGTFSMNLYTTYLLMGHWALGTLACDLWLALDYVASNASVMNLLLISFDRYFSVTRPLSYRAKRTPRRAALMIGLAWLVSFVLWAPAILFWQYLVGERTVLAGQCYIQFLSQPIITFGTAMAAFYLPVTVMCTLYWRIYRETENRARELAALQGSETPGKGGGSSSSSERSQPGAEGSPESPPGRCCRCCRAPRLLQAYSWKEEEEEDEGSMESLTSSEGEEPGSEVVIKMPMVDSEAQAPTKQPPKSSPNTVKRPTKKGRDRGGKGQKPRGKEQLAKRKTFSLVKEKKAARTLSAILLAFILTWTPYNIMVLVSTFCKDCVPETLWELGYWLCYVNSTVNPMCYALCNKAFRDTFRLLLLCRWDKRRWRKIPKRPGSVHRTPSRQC
Procedure, shortened: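 CHO cells expressing rat M1 receptor, Fluo-4 loaded, preincubated 10 min with compound, then stimulated with EC80 carbachol (100 nM final). Kinetic calcium fluorescence over 4 min; response taken as peak over basal signal.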

[9] = target: Pyruvate kinase (Leishmania mexicana) (UniProt Q27686); test: qHTS Validation Assay for Inhibitors of Leishmania Mexicana Pyruvate Kinase (AID 945; active = well fitted curve in the direction sought with a large enough effect; an effect the other way counts as inactive or inconclusive;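 also: 0% = DMSO only neutral control wells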)
Pyruvate kinase (Leishmania mexicana), sequence (Q27686 2-499 E452W): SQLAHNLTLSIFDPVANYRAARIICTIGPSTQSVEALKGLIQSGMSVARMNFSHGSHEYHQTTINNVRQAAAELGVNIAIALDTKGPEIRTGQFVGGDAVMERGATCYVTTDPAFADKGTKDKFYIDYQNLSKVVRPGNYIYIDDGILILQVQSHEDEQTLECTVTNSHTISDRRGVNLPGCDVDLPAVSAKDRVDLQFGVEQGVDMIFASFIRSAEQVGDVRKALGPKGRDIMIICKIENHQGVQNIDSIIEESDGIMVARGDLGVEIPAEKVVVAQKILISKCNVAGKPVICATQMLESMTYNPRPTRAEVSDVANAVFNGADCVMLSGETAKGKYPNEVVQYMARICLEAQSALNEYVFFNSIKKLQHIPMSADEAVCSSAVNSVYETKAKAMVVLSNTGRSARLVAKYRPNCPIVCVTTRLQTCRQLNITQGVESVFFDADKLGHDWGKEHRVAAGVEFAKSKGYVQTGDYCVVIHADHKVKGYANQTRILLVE
Procedure, shortened: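 qHTS eight-point titrations against 0.2 nM LmPYK (E451W) in imidazole buffer pH 7.2 with 0.5 mM PEP, 0.1 mM ADP; 1 h, room temperature. Readout: PKLight luminescence, normalized to neutral DMSO wells.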

[10] = target: Pyruvate kinase PKM (Homo sapiens) (UniProt P14618); test: qHTS Assay for Activators of Human Muscle Pyruvate Kinase (AID 954; active = well fitted curve in the direction sought with a large enough effect, not every such curve was filed as active;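 also: 0% = uninhibited enzyme and -100% = no enzyme or full thiadiazolimine inhibition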)
Pyruvate kinase PKM (Homo sapiens), sequence (P14618 whole entry, looked up): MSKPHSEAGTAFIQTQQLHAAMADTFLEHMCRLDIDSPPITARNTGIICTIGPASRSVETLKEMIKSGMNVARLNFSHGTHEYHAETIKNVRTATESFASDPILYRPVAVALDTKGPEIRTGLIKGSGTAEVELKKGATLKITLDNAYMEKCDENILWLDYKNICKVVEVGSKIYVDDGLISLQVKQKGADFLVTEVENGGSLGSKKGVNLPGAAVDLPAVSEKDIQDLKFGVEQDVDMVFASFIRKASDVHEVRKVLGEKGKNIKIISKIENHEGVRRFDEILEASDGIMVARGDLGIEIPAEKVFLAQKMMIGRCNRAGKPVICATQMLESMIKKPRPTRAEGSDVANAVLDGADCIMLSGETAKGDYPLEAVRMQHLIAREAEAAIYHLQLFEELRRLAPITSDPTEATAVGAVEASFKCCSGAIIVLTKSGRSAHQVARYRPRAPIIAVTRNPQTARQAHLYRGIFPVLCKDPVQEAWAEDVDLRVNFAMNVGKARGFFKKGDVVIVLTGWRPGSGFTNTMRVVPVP
Procedure, shortened: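 Purified human PKM2 (0.1 nM) with 0.5 mM PEP (Km) and 0.1 mM ADP in 50 mM imidazole pH 7.2, KCl, MgCl2, 1 h at room temperature; ATP formed read by coupled luciferase luminescence. Normalized to no-enzyme/110 uM thiadiazolimine inhibition; 0.3 nM enzyme column for activation.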

[11] = target: Alpha-galactosidase (Coffea arabica) (UniProt Q42656); test: Counterscreen for Glucocerebrosidase Inhibitors: qHTS Assay for Coffee Bean alpha-Galactosidase at pH 4.5 (AID 957; active = well fitted curve in the direction sought with a large enough effect; an effect the other way counts as inactive or inconclusive;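 also: plate controls were enzyme alone for no effect and no enzyme for full effect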)
Alpha-galactosidase (Coffea arabica), sequence (Q42656 whole entry, looked up): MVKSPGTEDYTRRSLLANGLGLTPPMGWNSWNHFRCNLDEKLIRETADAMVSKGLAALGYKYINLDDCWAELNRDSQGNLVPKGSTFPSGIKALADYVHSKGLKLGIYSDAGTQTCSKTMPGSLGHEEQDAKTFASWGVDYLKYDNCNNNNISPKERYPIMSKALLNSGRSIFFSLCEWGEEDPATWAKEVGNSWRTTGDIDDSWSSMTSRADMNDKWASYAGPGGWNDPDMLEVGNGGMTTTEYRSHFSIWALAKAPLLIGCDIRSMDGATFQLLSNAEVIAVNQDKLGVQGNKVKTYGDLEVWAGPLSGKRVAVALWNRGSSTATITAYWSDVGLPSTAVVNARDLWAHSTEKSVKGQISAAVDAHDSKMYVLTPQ
Procedure, shortened: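 Coffee bean enzyme (2 nM) with 80 uM 4-methylumbelliferyl alpha-D-galactopyranoside in 50 mM citric acid, 0.005% Tween-20, pH 4.5, 20 min at room temperature; compounds 0.7 nM–77 uM. Stopped at pH 10, fluorescence 365/440 nm; AC50 from Hill fits.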

[12] = target: Alpha-galactosidase A (Homo sapiens) (UniProt P06280); test: Counterscreen for Glucocerebrosidase Inhibitors: qHTS Assay for Human alpha-Galactosidase at pH 4.5 (AID 992; active = well fitted curve in the direction sought with a large enough effect; an effect the other way counts as inactive or inconclusive; also: 0% is about no effect)
Alpha-galactosidase A (Homo sapiens), sequence (P06280 whole entry, looked up): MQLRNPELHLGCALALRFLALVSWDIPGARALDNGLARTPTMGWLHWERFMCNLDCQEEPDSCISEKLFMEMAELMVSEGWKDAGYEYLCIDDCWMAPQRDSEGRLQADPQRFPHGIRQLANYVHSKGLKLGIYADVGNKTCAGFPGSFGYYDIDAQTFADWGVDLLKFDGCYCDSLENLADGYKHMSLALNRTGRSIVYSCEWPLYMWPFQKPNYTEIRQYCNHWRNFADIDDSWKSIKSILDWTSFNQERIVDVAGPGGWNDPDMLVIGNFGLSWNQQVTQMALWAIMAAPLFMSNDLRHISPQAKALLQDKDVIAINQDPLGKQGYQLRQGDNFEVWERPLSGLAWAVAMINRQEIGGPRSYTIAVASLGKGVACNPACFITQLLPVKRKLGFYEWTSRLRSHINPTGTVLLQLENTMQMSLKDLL
Procedure, shortened: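 Human enzyme (2 nM) with 80 uM 4-methylumbelliferyl alpha-D-galactopyranoside in 50 mM citric acid, 0.005% Tween-20, pH 4.5, 20 min at room temperature. Compounds 0.7 nM–77 uM; fluorescence Ex 365/Em 440 after pH 10 stop; AC50 from Hill fits.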

[13] = target: alpha-glucosidase (Oryza sativa, rice) (UniProt Q653V4); test: Counterscreen for Glucocerebrosidase Inhibitors: qHTS Assay for Rice alpha-Glucosidase at pH 5.0 (AID 997; active = well fitted curve in the direction sought with a large enough effect; an effect the other way counts as inactive or inconclusive;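 also: 0% = full activity with enzyme and -100% = basal without enzyme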)
Procedure, shortened: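 Rice alpha-glucosidase (4 nM final) with 400 uM 4-methylumbelliferyl-alpha-D-glucopyranoside in citrate buffer pH 5.0, 20 min at room temperature, stopped at pH 10; fluorescence 365/440 nm, compounds 0.7 nM–77 uM, AC50 from Hill fits.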

[14] = target: Alpha-galactosidase (Coffea arabica) (UniProt Q42656); test: Counterscreen for Glucocerebrosidase Inhibitors: qHTS Assay for Coffee Bean alpha-Galactosidase at pH 5.9 (AID 998; active = well fitted curve in the direction sought with a large enough effect; an effect the other way counts as inactive or inconclusive;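 also: plate controls were uninhibited enzyme for no effect and no-enzyme basal signal for full effect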)
Procedure, shortened: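 Green coffee bean enzyme (2 nM) with 4-methylumbelliferyl alpha-D-galactopyranoside (80 uM) in 50 mM citric acid, 0.005% Tween-20, pH 5.9, 20 min at room temperature; compounds 0.7 nM–77 uM. Stopped at pH 10, fluorescence Ex365/Em440; Hill-fit AC50.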

[15] = Stat Signaling Pathway (AID 446)
Procedure, shortened: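 ME-180 cells carrying a SIE-driven beta-lactamase reporter are stimulated with 40 pM IL-6 for 5 h at 37C in the presence of compound. The 460/530 nm FRET substrate ratio is read after 2.5 h at RT. Data are normalised to 300 pM IL-6 and to 125 nM JAK inhibitor controls.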

[16] = target: 3',5'-cyclic-AMP phosphodiesterase 4B (Homo sapiens) (UniProt Q07343); test: qHTS Assay for Inhibitors of PDE-IV (AID 607; active = well fitted activation curve with a large enough effect in the main read-out, with a control signal flat, not every such curve was filed as active; also: % of control where 0% means no effect)
3',5'-cyclic-AMP phosphodiesterase 4B (Homo sapiens), sequence (Q07343 whole entry, looked up): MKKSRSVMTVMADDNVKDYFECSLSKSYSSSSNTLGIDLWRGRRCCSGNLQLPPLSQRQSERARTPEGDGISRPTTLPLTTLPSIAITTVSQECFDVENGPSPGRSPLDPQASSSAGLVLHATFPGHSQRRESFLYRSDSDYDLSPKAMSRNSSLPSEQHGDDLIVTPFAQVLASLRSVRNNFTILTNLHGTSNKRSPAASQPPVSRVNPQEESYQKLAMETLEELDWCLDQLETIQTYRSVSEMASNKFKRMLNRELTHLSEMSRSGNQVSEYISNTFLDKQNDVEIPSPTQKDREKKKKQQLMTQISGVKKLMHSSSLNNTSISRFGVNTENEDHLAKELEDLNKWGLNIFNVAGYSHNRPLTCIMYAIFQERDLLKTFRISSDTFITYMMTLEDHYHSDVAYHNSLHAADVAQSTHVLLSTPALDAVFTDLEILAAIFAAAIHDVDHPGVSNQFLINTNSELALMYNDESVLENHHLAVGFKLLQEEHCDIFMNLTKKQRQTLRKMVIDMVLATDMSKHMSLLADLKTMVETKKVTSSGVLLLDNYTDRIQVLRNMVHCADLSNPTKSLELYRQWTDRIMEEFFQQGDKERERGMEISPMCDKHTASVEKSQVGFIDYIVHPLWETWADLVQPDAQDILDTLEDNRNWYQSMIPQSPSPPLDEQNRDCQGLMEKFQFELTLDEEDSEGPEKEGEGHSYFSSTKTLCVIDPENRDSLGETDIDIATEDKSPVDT
Procedure, shortened: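 HEK293 ACTOne cells with CNG channel (1000/well), endogenous PDE4; membrane potential dye, compounds up to 22.9 uM final. Fluorescence Ex 535/Em 590; RO 20-1724 (100 uM final) as reference.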

[17] = qHTS Assay for Identification of Small Molecule Agonists for Hypoxia Response Element Signaling Pathway (AID 914; active = well fitted activation curve with a large enough effect in the signal ratio, with a control signal flat, not every such curve was filed as active; the % refers to the signal ratio; also: % of control where 0% means no effect); conditions: ME-180 (cervical carcinoma) HRE-bla reporter, beta-lactamase ratio, CoCl2, 17 h; activation: hits give high values
Procedure, shortened: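 Positive modulation of EC50 CoCl2-induced hypoxia response element signaling is measured in ME-180 cells with a beta-lactamase reporter. Compounds are titrated, incubation runs 17 hours, and %Activity derives from the blue/green ratio.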

[18] = target: Guanine nucleotide-binding protein G(i) subunit alpha-1 (Homo sapiens) (UniProt P63096); test: qHTS Assay for Inhibitors of RGS12 GoLoco Motif Activity (Green Fluorophore) (AID 879; active = well fitted curve in the direction sought with a large enough effect; an effect the other way counts as inactive or inconclusive;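 also: 0% = labeled peptide with Gαi1 and full inhibition = labeled peptide alone without protein; negative values mean loss of peptide binding seen as reduced polarization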)
Guanine nucleotide-binding protein G(i) subunit alpha-1 (Homo sapiens), sequence (P63096 whole entry, looked up): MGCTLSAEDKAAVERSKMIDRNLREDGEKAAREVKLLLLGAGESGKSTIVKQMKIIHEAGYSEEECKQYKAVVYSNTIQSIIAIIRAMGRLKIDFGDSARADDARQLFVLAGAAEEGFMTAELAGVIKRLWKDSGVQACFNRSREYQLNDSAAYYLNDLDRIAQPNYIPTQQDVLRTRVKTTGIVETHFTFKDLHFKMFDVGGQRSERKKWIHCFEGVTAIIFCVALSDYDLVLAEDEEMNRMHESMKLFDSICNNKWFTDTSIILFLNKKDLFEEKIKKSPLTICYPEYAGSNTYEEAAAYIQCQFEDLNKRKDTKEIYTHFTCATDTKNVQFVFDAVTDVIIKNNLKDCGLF
Procedure, shortened: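 Fluorescence polarization assay: 50 nM Gαi1 with 10 nM FITC-labeled RGS12 GoLoco peptide in 10 mM Tris pH 7.5, 150 mM NaCl, 0.1 mM GDP, 0.05% NP40, 10 min at room temperature with compound.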

[19] = target: Muscarinic acetylcholine receptor M1 (Rattus norvegicus) (UniProt P08482); test: qHTS Assay for Antagonists of Acetylcholine Muscarinic M1 Receptor: Measurement of IP-One Response (AID 944; active = well fitted curve in the direction sought with a large enough effect; an effect the other way counts as inactive or inconclusive; also: nearly all actives have a fitted effect of over 75% in size)
Procedure, shortened: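 CHO cells stably expressing rat M1, pretreated 10 min with compound, then stimulated 30 min with carbachol at EC80 (200 nM) in LiCl-containing buffer pH 7.4; IP1 accumulation read by HTRF competition (665/620 nm).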

CC(C)n1cc2c3c(cccc31)[C@@H]1C[C@H](C(=O)O[C@@H](C)[C@H](C)O)CN(C)[C@H]1C2
inactive: activity change, negative = inhibition [1] 1.23% [at 38 µM] | activity change, negative = inhibition [2] -4.79% [at 38 µM] | Potency [3] > 46 µM | Potency [4] > 46 µM | outcome [5] | Potency [6] | outcome [7] | Potency [8] | Potency [9] | outcome [10] | outcome [11] | outcome [12] | outcome [13] | outcome [14]

COC(=O)C(O)(c1ccc(NC(=O)c2ccco2)c(OC)c1)C(F)(F)F (configuration not stated)
inactive: activity change, negative = inhibition [1] -12.5% | activity change, negative = inhibition [2] 4.31% | Potency [3] > 20.6 µM

CC(C)(C)c1ccc(O)c(C[N+](C)(C)C)c1
inactive: activity change, negative = inhibition [1] -0.0649% [at 7.69 µM] | activity change, negative = inhibition [2] -16.5% [at 7.69 µM] | outcome [15] | Potency [3] > 46 µM | activity change, negative = inhibition [5] -0.903% [at 11.4 µM] | outcome [16]

CC1=C(C(=O)OC(C)C)[C@]2(C(=O)N(CC(N)=O)c3ccccc32)C(C#N)=C(N)O1
inactive: activity change, negative = inhibition [1] 16.8% | activity change, negative = inhibition [2] -13.4% | outcome [15] | Potency [3] > 20.6 µM | activation [17] -4.16%

C[C@@H](Cc1ccc2c(c1)OC(C(=O)O)(C(=O)O)O2)NC[C@H](O)c1cccc(Cl)c1
inactive: activity change, negative = inhibition [1] -9.81% [at 38 µM] | activity change, negative = inhibition [2] 14.6% [at 38 µM] | Potency [3] > 46 µM | Potency [4] > 46 µM | outcome [5] | outcome [16] | Potency [18] | outcome [7] | Potency [19] | Potency [9] | outcome [10] | outcome [11] | outcome [12] | outcome [13] | outcome [14]

CN1C(=O)CN=C(c2ccc(Cl)cc2)c2cc(Cl)ccc21
inactive: activity change, negative = inhibition [1] 10.4% | outcome [15]

NC(=NCCC[C@@H](N)C(=O)O)N[N+](=O)[O-]
inactive: activity change, negative = inhibition [1] 2.85% [at 38 µM] | activity change, negative = inhibition [2] 2.93% [at 38 µM] | outcome [15] | Potency [3] > 46 µM | Potency [4] > 46 µM | outcome [5] | outcome [16]

COCCOC(=O)C1=C(N)Oc2c(c(=O)oc3ccccc23)[C@@]12C(=O)Nc1ccccc12
inactive: activity change, negative = inhibition [1] 10.2% | activity change, negative = inhibition [2] -5.71% | outcome [15] | Potency [3] > 20.6 µM | activation [17] -0.572%

CC(C)(O)[C@H]1[C@H]2OC(=O)[C@@H]1[C@]1(O)C[C@H]3O[C@]34C(=O)O[C@H]2[C@]14C (tested in a mixture with another compound)
inactive: activity change, negative = inhibition [1] 5.02% [at 38 µM] | activity change, negative = inhibition [2] -0.245% [at 38 µM] | outcome [15] | Potency [3] > 46 µM | Potency [4] > 46 µM | outcome [5] | outcome [16] | Potency [18] | Potency [19] | Potency [9] | outcome [10] | outcome [11] | outcome [12] | outcome [13] | outcome [14]
